Among the data in the supplement of paper PMC12819154, “High-throughput peptide-centric local stability assay extends protein–ligand identification to membrane proteins, tissues and bacteria” (Nature Structural & Molecular Biology, 2025) are log2 fold change values, retold here.

UniProt Q9NWZ3, sequence (Q9NWZ3 whole entry): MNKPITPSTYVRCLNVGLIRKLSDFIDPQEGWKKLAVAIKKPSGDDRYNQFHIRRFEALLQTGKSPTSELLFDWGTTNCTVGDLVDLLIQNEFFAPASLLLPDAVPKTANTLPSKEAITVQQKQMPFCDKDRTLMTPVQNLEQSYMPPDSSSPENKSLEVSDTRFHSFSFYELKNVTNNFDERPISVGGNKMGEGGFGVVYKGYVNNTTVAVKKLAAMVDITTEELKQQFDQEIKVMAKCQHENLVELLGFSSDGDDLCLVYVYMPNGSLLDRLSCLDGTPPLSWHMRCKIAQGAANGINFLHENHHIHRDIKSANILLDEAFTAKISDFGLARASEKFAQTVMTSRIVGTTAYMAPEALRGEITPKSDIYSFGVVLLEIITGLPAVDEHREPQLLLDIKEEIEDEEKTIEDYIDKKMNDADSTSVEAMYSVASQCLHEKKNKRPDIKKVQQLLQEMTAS
UniProt P13861, sequence (P13861 whole entry): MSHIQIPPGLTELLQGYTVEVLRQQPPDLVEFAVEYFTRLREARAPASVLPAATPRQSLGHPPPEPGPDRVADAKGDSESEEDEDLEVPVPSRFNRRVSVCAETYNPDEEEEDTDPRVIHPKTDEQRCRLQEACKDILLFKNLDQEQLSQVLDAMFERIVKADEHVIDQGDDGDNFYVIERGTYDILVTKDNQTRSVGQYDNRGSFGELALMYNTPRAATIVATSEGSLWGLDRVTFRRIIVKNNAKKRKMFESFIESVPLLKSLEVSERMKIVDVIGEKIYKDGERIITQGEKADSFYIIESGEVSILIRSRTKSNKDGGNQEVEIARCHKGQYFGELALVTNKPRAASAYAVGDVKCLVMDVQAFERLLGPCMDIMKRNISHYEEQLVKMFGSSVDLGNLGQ
UniProt Q12815, sequence (Q12815 whole entry): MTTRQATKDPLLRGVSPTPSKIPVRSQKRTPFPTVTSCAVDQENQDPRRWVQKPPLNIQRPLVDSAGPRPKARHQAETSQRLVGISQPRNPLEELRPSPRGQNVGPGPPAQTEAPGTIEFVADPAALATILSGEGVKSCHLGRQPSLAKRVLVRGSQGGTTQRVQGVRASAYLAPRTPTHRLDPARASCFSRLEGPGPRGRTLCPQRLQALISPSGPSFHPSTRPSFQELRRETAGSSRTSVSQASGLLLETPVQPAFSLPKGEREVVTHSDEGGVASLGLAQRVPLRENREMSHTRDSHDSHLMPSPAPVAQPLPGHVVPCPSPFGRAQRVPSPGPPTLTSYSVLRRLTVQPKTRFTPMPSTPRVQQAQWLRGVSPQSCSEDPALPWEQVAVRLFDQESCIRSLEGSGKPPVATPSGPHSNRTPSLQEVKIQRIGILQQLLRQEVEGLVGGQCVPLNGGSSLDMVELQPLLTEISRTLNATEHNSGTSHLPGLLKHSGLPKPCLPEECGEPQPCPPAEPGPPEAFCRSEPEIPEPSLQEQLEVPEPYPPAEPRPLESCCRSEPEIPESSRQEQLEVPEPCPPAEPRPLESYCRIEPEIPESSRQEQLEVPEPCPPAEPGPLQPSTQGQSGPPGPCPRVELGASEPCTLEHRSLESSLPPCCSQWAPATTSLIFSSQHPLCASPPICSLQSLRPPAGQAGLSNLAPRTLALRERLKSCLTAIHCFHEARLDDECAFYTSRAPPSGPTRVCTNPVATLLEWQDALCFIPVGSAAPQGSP
UniProt Q9UHD2, sequence (Q9UHD2 whole entry): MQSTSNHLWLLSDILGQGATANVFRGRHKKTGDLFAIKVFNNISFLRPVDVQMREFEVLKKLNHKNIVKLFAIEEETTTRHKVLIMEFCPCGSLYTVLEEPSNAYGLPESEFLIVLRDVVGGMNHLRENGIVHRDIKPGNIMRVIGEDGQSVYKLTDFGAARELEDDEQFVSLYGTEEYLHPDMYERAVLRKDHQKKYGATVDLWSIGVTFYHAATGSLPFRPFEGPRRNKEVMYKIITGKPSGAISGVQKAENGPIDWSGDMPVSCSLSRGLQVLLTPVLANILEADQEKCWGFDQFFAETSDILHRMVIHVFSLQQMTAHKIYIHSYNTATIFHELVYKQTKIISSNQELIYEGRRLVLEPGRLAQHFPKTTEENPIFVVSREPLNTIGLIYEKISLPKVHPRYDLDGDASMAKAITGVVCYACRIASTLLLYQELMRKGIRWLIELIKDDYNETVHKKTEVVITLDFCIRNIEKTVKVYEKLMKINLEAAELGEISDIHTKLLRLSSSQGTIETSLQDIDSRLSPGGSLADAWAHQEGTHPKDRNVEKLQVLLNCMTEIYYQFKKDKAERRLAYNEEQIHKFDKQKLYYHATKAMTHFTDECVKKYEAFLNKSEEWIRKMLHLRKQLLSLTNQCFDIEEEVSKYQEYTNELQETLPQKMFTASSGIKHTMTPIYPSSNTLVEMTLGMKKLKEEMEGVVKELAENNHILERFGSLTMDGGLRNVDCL
UniProt Q93074, sequence (Q93074 whole entry): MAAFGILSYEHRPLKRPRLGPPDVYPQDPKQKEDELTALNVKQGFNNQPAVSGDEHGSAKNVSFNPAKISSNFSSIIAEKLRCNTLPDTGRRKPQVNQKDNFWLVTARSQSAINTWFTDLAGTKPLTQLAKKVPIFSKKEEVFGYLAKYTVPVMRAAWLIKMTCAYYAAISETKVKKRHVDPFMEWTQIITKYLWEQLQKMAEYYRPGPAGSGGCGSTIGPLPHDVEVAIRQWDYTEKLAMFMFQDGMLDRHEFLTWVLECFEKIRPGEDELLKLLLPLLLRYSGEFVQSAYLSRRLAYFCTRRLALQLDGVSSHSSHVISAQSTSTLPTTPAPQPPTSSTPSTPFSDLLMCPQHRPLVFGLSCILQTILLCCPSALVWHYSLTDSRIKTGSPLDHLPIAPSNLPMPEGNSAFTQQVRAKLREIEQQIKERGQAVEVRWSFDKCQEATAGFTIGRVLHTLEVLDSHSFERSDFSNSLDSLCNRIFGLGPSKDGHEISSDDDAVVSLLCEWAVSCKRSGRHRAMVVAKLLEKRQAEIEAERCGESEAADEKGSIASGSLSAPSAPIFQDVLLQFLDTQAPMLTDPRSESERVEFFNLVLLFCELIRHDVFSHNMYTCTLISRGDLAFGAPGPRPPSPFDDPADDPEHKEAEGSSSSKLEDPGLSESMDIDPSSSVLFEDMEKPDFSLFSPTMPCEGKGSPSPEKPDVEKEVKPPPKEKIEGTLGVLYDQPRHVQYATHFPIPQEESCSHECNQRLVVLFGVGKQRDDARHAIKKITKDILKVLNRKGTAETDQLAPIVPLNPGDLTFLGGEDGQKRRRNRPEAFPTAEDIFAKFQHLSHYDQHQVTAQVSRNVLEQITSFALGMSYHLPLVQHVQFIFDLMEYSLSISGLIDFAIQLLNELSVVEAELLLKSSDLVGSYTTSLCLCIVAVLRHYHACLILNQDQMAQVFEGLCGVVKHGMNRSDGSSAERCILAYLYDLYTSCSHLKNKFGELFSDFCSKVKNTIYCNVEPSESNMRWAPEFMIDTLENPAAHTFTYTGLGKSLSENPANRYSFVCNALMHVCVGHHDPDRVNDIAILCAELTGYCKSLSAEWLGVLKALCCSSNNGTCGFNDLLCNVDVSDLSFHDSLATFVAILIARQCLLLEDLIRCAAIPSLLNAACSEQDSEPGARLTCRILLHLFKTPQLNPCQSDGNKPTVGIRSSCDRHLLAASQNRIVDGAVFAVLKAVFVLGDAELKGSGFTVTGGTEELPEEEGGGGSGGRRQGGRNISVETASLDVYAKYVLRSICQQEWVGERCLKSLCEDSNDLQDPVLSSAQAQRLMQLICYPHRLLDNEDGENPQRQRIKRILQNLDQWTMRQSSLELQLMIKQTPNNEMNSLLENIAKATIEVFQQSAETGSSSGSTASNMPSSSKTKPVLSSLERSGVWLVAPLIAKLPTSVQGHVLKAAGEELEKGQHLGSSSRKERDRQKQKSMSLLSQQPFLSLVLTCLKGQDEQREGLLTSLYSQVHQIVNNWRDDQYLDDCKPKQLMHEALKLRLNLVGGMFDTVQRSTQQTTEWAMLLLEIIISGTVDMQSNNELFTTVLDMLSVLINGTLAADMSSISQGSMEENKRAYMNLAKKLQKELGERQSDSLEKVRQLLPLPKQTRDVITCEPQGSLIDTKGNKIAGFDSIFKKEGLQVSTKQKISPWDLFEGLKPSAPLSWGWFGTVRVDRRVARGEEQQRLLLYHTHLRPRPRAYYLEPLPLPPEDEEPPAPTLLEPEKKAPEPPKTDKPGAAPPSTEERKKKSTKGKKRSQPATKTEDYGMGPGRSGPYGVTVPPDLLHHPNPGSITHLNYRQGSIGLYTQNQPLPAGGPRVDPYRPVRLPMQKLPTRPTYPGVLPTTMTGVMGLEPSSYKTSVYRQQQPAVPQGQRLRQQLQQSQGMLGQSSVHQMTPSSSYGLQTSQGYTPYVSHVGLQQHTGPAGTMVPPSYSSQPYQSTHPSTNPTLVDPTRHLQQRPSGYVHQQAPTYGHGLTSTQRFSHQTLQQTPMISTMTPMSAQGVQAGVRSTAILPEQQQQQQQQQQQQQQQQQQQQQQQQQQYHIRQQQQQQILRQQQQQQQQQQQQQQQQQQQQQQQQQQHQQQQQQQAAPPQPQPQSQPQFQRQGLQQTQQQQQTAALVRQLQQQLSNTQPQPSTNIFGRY
UniProt P30041, sequence (P30041 whole entry): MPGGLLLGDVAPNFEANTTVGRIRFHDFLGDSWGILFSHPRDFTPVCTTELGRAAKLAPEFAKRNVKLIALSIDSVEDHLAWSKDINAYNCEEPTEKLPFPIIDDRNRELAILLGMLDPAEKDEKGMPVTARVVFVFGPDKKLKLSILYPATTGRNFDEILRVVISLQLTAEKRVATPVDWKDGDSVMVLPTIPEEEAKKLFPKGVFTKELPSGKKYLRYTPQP
UniProt P09417, sequence (P09417 whole entry): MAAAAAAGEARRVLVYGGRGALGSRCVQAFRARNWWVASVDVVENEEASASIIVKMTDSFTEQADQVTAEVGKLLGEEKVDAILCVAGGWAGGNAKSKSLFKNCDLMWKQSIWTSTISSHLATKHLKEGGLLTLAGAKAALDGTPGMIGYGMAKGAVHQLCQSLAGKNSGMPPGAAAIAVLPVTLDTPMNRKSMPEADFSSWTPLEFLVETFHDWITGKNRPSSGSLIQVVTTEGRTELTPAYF

Compound in this experiment: CN[C@@H]1C[C@H]2O[C@@](C)([C@@H]1OC)n1c3ccccc3c3c4c(c5c6ccccc6n2c5c31)C(=O)NC4 [staurosporine]
The experiment in a line: log2 fold change of tryptic peptide abundance, ligand vs vehicle (limited proteolysis) (log2 ratio); higher = more trypsin-susceptible (destabilized). The note with it: ligand concentration: 20 uM; sample: K562 cleared lysate; digestion: 4 min, 22 C (HT-PELSA RT4min, Orbitrap Astral).
Take “TBK1 (peptide sequence: VIGEDGQSVYK, peptide start residue: 144) (UniProt Q9UHD2)”: the log2 fold change is -1.75.
Then “IRAK4 (peptide sequence: MGEGGFGVVYK, peptide start residue: 192) (UniProt Q9NWZ3)”, with -2.25.
As for “QDPR (peptide sequence: EGGLLTLAGAK, peptide start residue: 128) (UniProt P09417)”, the figure is 0.635; as for “PRKAR2A (peptide sequence: GQYFGELALVTNKPR, peptide start residue: 333) (UniProt P13861)”, 0.659; as for “UniProt Q96G28 (peptide sequence: NIEMQLQAIR, peptide start residue: 117)”, 0.282.
Turning to “OSBPL6 (peptide sequence: NFVFWQDIR, peptide start residue: 687) (UniProt Q9BZF3)”, the log2 fold change was -1.81.
With “MED12 (peptide sequence: NVSFNPAK, peptide start residue: 61) (UniProt Q93074)”, the log2 fold change stood at 0.555.
As to “TROAP (peptide sequence: SCLTAIHCFHEAR, peptide start residue: 717) (UniProt Q12815)”, the log2 fold change was found to be 1.24.
Then “PRDX6 (peptide sequence: NFDEILR, peptide start residue: 156) (UniProt P30041)”, with 0.443.
